Screening results (PubChem BioAssay)
DT40 TDP1 no CPT: qHTS for Inhibitors of human tyrosyl-DNA phosphodiesterase 1 (TDP1): qHTS in cells in absence of CPT | DT40 Tdp1-/- hTDP1 cells, no CPT, ATP luminescence, 48 h | Potency, µM (titrated, usually from 46.2 µM), hits mostly inhibitors | 15% of 420,000 active; also: nearly all actives have a fitted effect of over 55% in size
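A cellular qHTS used chicken DT40 cells lacking endogenous Tdp1 but carrying stably transfected human TDP1. Compounds were applied without camptothecin, and cell growth kinetics were judged by ATP-dependent luminescence after ≥48 hr.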
TDP1 cell CPT: growth inhibition of DT40 Tdp1-/-;hTDP1 cells with camptothecin (screen for TDP1 inhibitors) | chicken DT40 Tdp1-/-;hTDP1 cells + 20 nM CPT, ATP luminescence, 48 h | AID 686979 | Potency, µM (doses to about 46.2 µM), most hits filed as inhibitors | 12% of 420,000 active; also: nearly all actives have a fitted effect of over 55% in size
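Chicken DT40 Tdp1-/- cells stably complemented with human TDP1 were seeded at 400 cells/well in medium containing 20 nM camptothecin, exposed to pin-transferred compounds, and grown at 37 °C for at least 48 hr. Viability was read as ATP luminescence.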
RORg inh: blocks mouse ROR gamma transcriptional activity. AID 2551. P51450. Potency, µM (titrated, usually from 53.6 µM), usual class: inhibitors. 5.4% of 310,000 active. Drosophila S2 Gal4-RORgamma UAS-luciferase reporter, 20 h; also: nearly all actives have a fitted effect of over 60% in size
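Schneider cells (Drosophila), stable Gal4 DBD–ROR gamma + UAS-luc; 1 hr cmpd preincubation; Cu2+ induction 700 uM final; 20 hr ambient; luminescence.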
VP16 counter: inhibits Gal4-VP16 luciferase reporter, ROR gamma counter-screen; 3.5% of 310,000 active; Drosophila S2 Gal4-VP16 UAS-luciferase, luminescence, 20 h; AID 2546; Potency, µM (highest dose often 53.6 µM), actives largely listed as inhibitors;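 also: Gal4-VP16 expression switched on by copper sulfate through the metallothionein promoter; nearly all actives have a fitted effect of over 50% in size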
TDP1 inh: TDP1 (human) enzyme inhibition. Q9NUW8. recombinant TDP1, AlphaScreen DNA substrate cleavage. Potency, µM (series often up to 130 µM), hits mostly inhibitors. 0.28% of 350,000 active. AID 485290; also: nearly all actives have a fitted effect of over 40% in size
Target sequence (Q9NUW8 whole entry, looked up): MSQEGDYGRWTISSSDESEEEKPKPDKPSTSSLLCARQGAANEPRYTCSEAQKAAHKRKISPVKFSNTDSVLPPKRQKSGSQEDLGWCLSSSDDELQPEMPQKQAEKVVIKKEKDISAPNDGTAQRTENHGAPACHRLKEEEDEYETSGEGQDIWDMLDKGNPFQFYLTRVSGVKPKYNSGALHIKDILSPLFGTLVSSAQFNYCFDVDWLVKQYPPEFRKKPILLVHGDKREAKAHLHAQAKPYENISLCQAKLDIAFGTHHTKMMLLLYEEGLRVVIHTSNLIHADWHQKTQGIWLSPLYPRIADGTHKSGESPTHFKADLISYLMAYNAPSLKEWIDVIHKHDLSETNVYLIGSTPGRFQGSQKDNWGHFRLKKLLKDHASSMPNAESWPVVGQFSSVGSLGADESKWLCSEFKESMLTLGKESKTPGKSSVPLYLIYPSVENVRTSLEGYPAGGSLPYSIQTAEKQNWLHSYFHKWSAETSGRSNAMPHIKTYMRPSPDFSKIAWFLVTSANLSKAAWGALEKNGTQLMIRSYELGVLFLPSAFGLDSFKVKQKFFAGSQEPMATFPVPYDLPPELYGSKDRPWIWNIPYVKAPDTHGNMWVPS
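Signal: AlphaScreen proximity between streptavidin donor and anti-FITC acceptor beads on intact substrate. Reaction: Tdp1 1 nM, substrate 15 nM final, 5 min RT after 15 min compound preincubation.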
A number is an active result; 0 = inactive; ? = inconclusive; - = not tested or not shown; [ ] = remark or other dose. Sampled rows, rich in hits. Any-hit rate of the full collection: about 19%. Calls follow the shape of the dose curve; as a rule, active = well fitted curve in the direction sought with a large enough effect; inconclusive = small, poorly fitted or top-dose-only effect, or another doubt; inactive = no such curve, though single readings can be large; an effect the other way counts as inactive or inconclusive.

SMILES | DT40 TDP1 no CPT | TDP1 cell CPT | RORg inh | VP16 counter | TDP1 inh
CSc1ccc(C(=O)C2CCCN(Cc3ccc(N4CCNC4=O)cc3)C2)cc1 (stereo not given) | ? | 0 | 0 | 0 | -
NC(=O)[C@H]1CC2(CC(c3cccc(NC(=O)[C@H]4CCC(=O)N4)c3)=NO2)CN1C(=O)c1ccccc1 (stereo not given in full) | 0 | 0 | 0 | 0 | 14µM
Cc1cc(-c2csc(NC(=O)c3ccc(S(=O)(=O)N(C)C)cc3)n2)c(C)n1-c1ccccc1 | 18µM | ? | 0 | 0 | 0
CN(C)c1ccc(/C=N/NC(=O)c2ccco2)cc1 | 0 | 0 | 0 | 0 | 0
Cc1cc(Oc2ccccc2F)nc(NCc2ccccc2)n1 | ? | ? | 0 | 0 | 0
CCn1c(=O)c2cc(C(=O)NCc3cc(OC)ccc3OC)sc2c2ccccc21 | ? | ? | - | - | 0
O=C(COc1ccccc1Cl)Nc1ccc(N2CCCC2)cc1 | 0 | 0 | 0 | 0 | 0
CC(C)c1ccc(C2c3[nH]c4ccccc4c3C[C@H]3C(=O)N(c4ccccc4C(=O)N4CCC(C(=O)O)CC4)C(=O)N23)cc1 (stereo not given in full) | ? | ? | 0 | 0 | -
C(=C\c1ccncc1)/c1ccncc1 | 0 | 0 | 0 | 0 | 0
CC(C)Cn1c(N)c(C(=O)COC(=O)/C=C/c2cccs2)c(=O)n(C)c1=O | 16.4µM | ? | ? | ? | 0
OC(COc1ccc2ccccc2c1)CN1CCCC1 (stereo not given) | 0 | 0 | 0 | 0 | 0
Cc1ccccc1NC(=S)NNC(=O)c1ccncc1 | 0 | 0 | 10µM | 0 | 0
O=C(Nc1ccc(F)c(Cl)c1)c1cc(C2CCCCN2C(=O)c2ccccc2)on1 (stereo not given) | 6.51µM | 8.2µM | - | - | -
CCOC(=O)c1oc2ccc(S(=O)(=O)N3CCOCC3)cc2c1C | 0 | 0 | 0 | 0 | 0
CCC12CN3CC(C)(CN(C1)C3c1c[nH]c3ccccc13)C2=O (stereo not given) | 23.1µM | ? | - | - | 0
COc1ccc(CNC(=O)CSc2nnnn2C)cc1OC | 0 | 0 | 0 | 0 | 0
Cc1ccc(OCC(=O)Nc2ccc3c(c2)OCO3)cc1C | 26µM | 0 | 0 | 0 | 0
Fc1cccc(CN(C2=NCCN2)c2c(Cl)cccc2Cl)c1 | 20.6µM | ? | - | - | -
Cc1ccc(S(=O)(=O)NCCC2(C(C)C)CCOC(C)(C)C2)cc1 (stereo not given) | ? | ? | 0 | 0 | 0
CC(C)(C)NC(=O)/C=C/c1cccs1 | 0 | 0 | 0 | 0 | 0
Cc1ccc(Cn2c(C3CCCN3c3nc(-c4ccc(F)cc4)cs3)nc3cc(C(=O)NCCCO)ccc32)cc1 (stereo not given) | ? | 21µM | - | - | -
Cc1ccc(C)c(NS(=O)(=O)c2ccc3c4c(cccc24)C(=O)N3)c1 | 15µM | ? | - | - | 0[12.3 µM]
CN(Cc1nc2ccccc2c(=O)[nH]1)Cc1nc2ccsc2c(=O)[nH]1 | 0.92µM | 0.517µM | 0.398µM | 5.01µM | 0
CC(C)CC1NC(=O)c2cccnc2-n2c1nc1cc(F)ccc1c2=O (stereo not given) | 0 | 0 | - | - | -
Cc1cc(Cl)c(S(=O)(=O)N2CCSCC2)cc1OCC(=O)NC1CCCCC1 | 18µM | 16µM | 0 | 0 | 0
SMILES | DT40 TDP1 no CPT | TDP1 cell CPT | RORg inh | VP16 counter | TDP1 inh
CCCCCCCOc1ccc(OC(=O)c2ccncc2)cc1 | 10µM | 9.2µM | 0 | 0 | 0
CCOC(=O)c1cc(CC)sc1NC(=O)c1ccc(N2CCOCC2)c([N+](=O)[O-])c1 | 0 | 0 | 0 | 0 | 0
CC1Cc2ccccc2N1c1ncnc2nc[nH]c12 (stereo not given) | 23.1µM | ? | 0 | 0 | 0
C=CCc1ccccc1OCC(O)CN1CCN(c2ccc(C)cc2)CC1 (stereo not given) | ? | ? | 0 | ? | 0
COc1ccc(NC(=O)CN(c2cc(C)cc(C)c2)S(=O)(=O)c2c(C)n[nH]c2C)cc1 | ? | 29.1µM | 0 | 0 | 0
CC(=O)n1cc([C@@H]2C=C(C(=O)O)O[C@H](OCc3ccc(CO)cc3)C2)c2ccccc21 | 0 | 0 | 0 | 0 | 0
CCOC(=O)c1cc(-c2ccccc2)sc1NC(=O)c1ccc(OC)cc1 | ? | 7.31µM | 0 | 0 | 0
CCCCN(CC)CCCNC(=O)Nc1sc2nc3n(c(=O)c2c1C)CCC(C)CC3 (stereo not given) | 21µM | ? | - | - | 0
COC(=O)c1ccc(N2CCN(C)CC2)c(NC(=O)c2cc3ccccc3o2)c1 | 23.1µM | 20.6µM | 0 | 0 | 0
CCOc1ccc(S(=O)(=O)N2CCCCC2)cc1NC(=O)C1=COCCO1 | ? | 0 | - | - | 0
CCc1cccc(NC(=O)Cn2c(C(=O)OC)cc3occc32)c1 | 0 | 0 | - | - | 0
COc1ccc(CSc2nnc(CNS(C)(=O)=O)o2)cc1 | 0 | 0 | 0 | 0 | 0
CC(C)(C)c1csc(NC(=O)CSc2nc3ccccc3c(=O)[nH]2)n1 | 23µM | 18µM | 0 | 0 | 0
CCOc1ccc(Nc2nc(N)c([N+](=O)[O-])c(N3CCOCC3)n2)cc1 | ? | 0 | 0 | 0 | -
COc1ccc(NC(=O)C2CC2)cc1S(=O)(=O)N1CCOCC1 | 0 | 0 | - | - | 0
CC1=NN(/C(=N\c2nnc(C)s2)Nc2ccc(C)cc2)[C@H](c2ccc(C)cc2)S1 | ? | ? | 0 | 0 | 0
O=C(Nc1c(C(=O)Nc2cccc(F)c2)oc2ccccc12)c1cc2ccccc2o1 | 15µM | 18µM | - | - | 0
CC(C)OP(=O)(OC(C)C)/C(C=O)=N\Nc1ccc([N+](=O)[O-])cc1 | ? | 16µM | 0 | 0 | -
Cc1ccc(NC(=O)COC(=O)Cc2ccsc2)cc1S(=O)(=O)N(C)C | 0 | 0 | 0 | 0 | 0
O=C(Nc1ccc([N+](=O)[O-])cc1)Nc1ccc(N2CCOCC2)c2nonc12 | 23µM | 21µM | 0 | 0 | 0
CC(C)c1nc(CNC(=O)c2ccc(OC3CCN(Cc4ccccn4)CC3)cc2)cs1 | ? | ? | 0 | 0 | 0
CS(=O)(=O)c1ccccc1C(=O)Nc1ccc(-c2nc3ccccc3o2)cc1 | 23.1µM | ? | 0 | 0 | 0
O=C(C1CCN(c2ncnc3c2nc2n3CCCCC2)CC1)N1CCN(c2ccc(F)cc2)CC1 | 12µM | ? | ? | 0 | 0
CCc1ccc(/C=N/NC(=O)c2cc(-c3ccccc3OC)nc3ccccc23)s1 | 12µM | 4.1µM | 4µM | 4.5µM | 0
Cc1ccc(C(=O)Nc2c(C)cc(C)c3cccnc23)cc1 | 16µM | ? | 0 | 0 | 0
SMILES | DT40 TDP1 no CPT | TDP1 cell CPT | RORg inh | VP16 counter | TDP1 inh
CCNC(=O)c1ccccc1-c1nc(-c2ccccc2Cl)no1 | 18µM | ? | 0 | 0 | 0
CC(C)N(Cc1nc(-c2ccc(Cl)cc2)no1)C(=O)c1ccco1 | 23µM | ? | - | - | 0
Cc1cccc(NS(=O)(=O)c2ccc(C3CCCCC3)cc2)c1 | 14.6µM | 20.6µM | 0 | ? | 0
Cc1ccc2ncc(NC(=O)c3ccc(F)cc3)c(=O)n2c1 | 0 | 0 | 0 | 0 | 0
NC(=O)C1CCCN(C(=O)c2[nH]c(C(F)(F)F)nc2-c2ccccc2)C1 (stereo not given) | 0 | 0 | - | - | -
CCCCN(C(=O)CCC(=O)Nc1cc(C)on1)C(C(=O)NC1CCCC1)c1cccc(OC)c1 (stereo not given) | ? | 8.2µM | 0 | 0 | 0
